In the library only some 6.5% were active in any assay of this set; here they are far more common.
MK inhibit: inhibitors of Streptococcus pneumoniae mevalonate kinase; purified MK, PK/LDH-coupled NADH absorbance 340 nm; inhibition, % at 10 µM; hit rate 0.48% among 65,000;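 active means ranked among the strongest by inhibition in the single 10 µM screen, a fixed top-ranked set picked for dose follow-up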
Autofluor 339: intrinsic fluorescence of library compounds, ex339/em460 – biochemical, MLSMR library, data from DPM-DC assay, artefact control, profiling panel | compound autofluorescence, ex339/em460 nm, NADH buffer; hits give high values; 1 = no-compound wells, NADH background | AID 709 | fluorescence fold increase at 10 µM | hit rate 5.5% among 65,000;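 active means at 10 µM, mean starting fluorescence two-fold or more over control wells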;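 further: signal is the first read of a kinetic run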
Abs 340nm: absorbance at 340 nm; compound absorbance at 340 nm, fold over control; 65,000 tested, under 10 active; fold change at 10 µM; AID 708;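 active means at 10 µM dose, initial 340 nm absorbance at least 2 fold that of control wells; inactive means change under 2 fold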;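 further: initial absorbance extrapolated from kinetic A340 decline of NADH oxidation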
NADH enzymes: blocks coupling enzymes of NAD/NADH assays. coupled PK/LDH NADH assays, four targets. hit rate 0.02% among 65,000. AID 774. IC50, µM (series often up to 10 µM), without a hit: top-dose inhibition;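 active means single-dose screening hits from any of four coupled enzyme assays that gave an IC50 when retested across doses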;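 further: the DPM-DC format reads NADH fluorescence rather than 340 nm absorbance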
Spn DPM-DC inh: inhibitors of Streptococcus pneumoniae diphosphomevalonate decarboxylase. calls only at 10 µM. AID 556. purified DPM-DC, PK/LDH coupled NADH fluorescence. hit rate 0.49% among 65,000;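 active means the 320 compounds with the highest percent inhibition in the single-dose primary screen, excluding strongly autofluorescent ones, cut at about 32% in these data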;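 further: kinetic rate of NADH fluorescence loss reporting ADP formed by the decarboxylase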
Spn PMK inh: inhibitors of Streptococcus pneumoniae phosphomevalonate kinase; purified PMK, PK/LDH-coupled NADH absorbance 340 nm; hit rate 0.49% among 65,000; inhibition, % at 10 µM;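 active means top-ranked compounds by inhibition in the single 10 µM screen, taking a fixed number of the strongest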;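 further: 0% = full reaction with DMSO carrier and 100% = background rate without enzyme reaction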
* hit, by the source's call; i = inactive; / = not tested or not shown; + = active, no number.

SMILES	MK inhibit	Autofluor 339	Abs 340nm	NADH enzymes	Spn DPM-DC inh	Spn PMK inh
CCOC(=O)c1sc2nc(-c3ccco3)c3c(c2c1N)CC(C)(C)OC3	9	2	1.1	11%	i	0
CC(C)c1ccc2oc(-c3ccc(N)cc3)nc2c1	14	2.1*	1.2	9%	/	4
CCCCN(CCCC)CCCOC(=O)c1ccc(N)cc1	7	1	0.99	1%	i	7
c1ccc(Cn2nnc3c(NCC4CCCO4)ncnc32)cc1 (stereo unspecified)	7	1.1	0.96	5%	i	9
CCC(=O)c1cc2c(cc1NC(=O)C(C)C)OCCO2	3	2.1*	1	5%	i	11
O=C(O)C(c1ccccc1)N1CCCC1 (stereo unspecified)	5	1.1	1	2%	i	17
COc1cc(-c2c(C#N)c(N)nc3c2c(C)nn3-c2ccc(C)c(C)c2)cc(OC)c1OC	0	3.8*	1.1	2%	/	3
Cc1sc2nc3ccc(N4CCCCC4)nn3c(=O)c2c1C	4	2.4*	1.1	4%	i	7
CCOc1ccc2nc(C)cc(C(=O)O)c2c1	8	3.8*	0.99	7%	/	5
CC(C)(C)NC(=O)CN(C(=O)CS(=O)CC(=O)Nc1ccc(F)cc1)c1ccc(F)c(Cl)c1 (stereo unspecified)	0	1.1	0.97	6%	i	19
CC(=O)Nc1ccc(NC(=O)c2cc(C)nn2-c2ccccc2)cc1	4	1	0.98	3%	i	1
CCCCC(=O)Nc1ccc(C(N)=O)cc1	6	1.1	0.99	17%	+	0
COc1ccccc1CNC(=O)c1cnc2sccn2c1=O	1	1.1	1.1	4%	i	6
COc1cc(NC(=O)c2cc3ccccc3o2)c(OC)cc1Cl	5	2.2*	1.1	8%	/	10
O=C(CSc1nnc(-c2ccc(Cl)s2)o1)N1CCc2ccccc21	0	2*	1	0%	i	0
COc1ccccc1-n1c(C)nnc1SCC(=O)Nc1cccc(C(C)=O)c1	0	1.1	0.98	2%	i	10
CCn1nnc(NC(=O)c2cccc(-c3cc4ccccc4oc3=O)c2)n1	67*	3.9*	1.2	38%	/	9
CC1(C)NC(=O)N(CCOc2ccc3c(c2)CCC3)C1=O	13	1.1	1.1	7%	i	8
COC(=O)c1oc2ccc(Br)cc2c1NC(=O)CN1CCN(C)CC1	7	1.1	1	3%	i	12
COc1cc2cc(CN(CCCO)S(=O)(=O)c3ccccc3Cl)c(=O)[nH]c2cc1OC	8	3.5*	1.1	17%	/	25*
CCN1CCN(CC(=O)Nc2cccc(C)c2)C(=O)C1=O	4	1.2	1	7%	i	18
Cc1cccn2c(=O)c3cc(C(=O)NCc4ccco4)c(=N)n(CCc4ccccc4)c3nc12	5	3.8*	1	14%	/	23
CCCn1c(SCC(N)=O)nnc1-c1ccco1	10	1	0.97	9%	i	16
O=C(COC(=O)COc1ccc(Nc2ccccc2)cc1)NCc1ccco1	7	1	0.98	6%	i	12
Cc1onc(-c2ccccc2Cl)c1C(=O)Nc1cccc(-c2nc3ncccn3c2C)c1	0	5.2*	1	6%	/	12
SMILES	MK inhibit	Autofluor 339	Abs 340nm	NADH enzymes	Spn DPM-DC inh	Spn PMK inh
Cc1cc(N2CCC(C)CC2)nc2ccc(N3C(=O)CCC3=O)cc12	4	5*	1	6%	/	8
O=C(c1cnn2c1NC(c1ccco1)CC2C(F)(F)F)N1CCN(c2cccc(Cl)c2)CC1 (stereo unspecified)	9	1	0.98	2%	i	10
Cc1nnc2sc(-c3ccc(NC(=O)c4ccc(-c5ccc(Cl)cc5Cl)o4)cc3)nn12	11	3.9*	1.1	6%	/	1
O=C(CCn1c(=O)c2sccc2n(Cc2cc(=O)n3ccccc3n2)c1=O)NCc1ccco1	6	2.2*	1.1	10%	i	17
Cc1c2cccn2cc[n+]1C	6	3.8*	0.99	3%	/	0
C=CCn1c(=O)c(C(=O)Nc2nnc(C)s2)c(O)c2ccccc21	15	1.4	1	9%	i	10
COc1ccc(NC(=O)Cn2nnc(-c3ccccc3NC(=O)c3ccco3)n2)cc1	0	2.1*	1	7%	i	9
O=C(c1ccccc1F)N(Cc1ccc(F)cc1)C1CCS(=O)(=O)C1 (stereo unspecified)	15	1.1	0.99	9%	i	13
CCn1nc(C(=O)N2CCN(Cc3ccc4c(c3)OCO4)CC2)c2ccccc2c1=O	8	0.95	0.99	12%	i	20
COC(=O)c1ccc2c(c1)N(Cc1nc(-c3ccc(Cl)cc3)oc1C)C(=O)C1CCCN21 (stereo unspecified)	0	3.7*	1	11%	i	14
CCOC(=O)C1C(C)N=C2SCC(=O)N2C1c1cccc(Br)c1 (stereo unspecified)	5	1	1.1	6%	i	9
COCc1ccc2oc(C(=O)O)cc2c1	0	1.1	1	8%	i	23
Cc1oc2cc(O)ccc2c(=O)c1Oc1ccccc1	5	2.2*	1.1	3%	/	0
CSc1ccc(-c2cc(=O)c3ccccc3o2)cc1	0	2.9*	1.1	3%	/	14
N#Cc1cc2ccccc2nc1SCc1cccnc1	7	1.1	0.99	12%	i	29*
CCN1CCN(CC(=O)Nc2cccc(C)c2C)C(=O)C1=O	5	1.1	1	6%	i	14
CCCCn1c(=O)[nH]c(=O)c2c1nc(-c1ccncc1)n2CCOC	30	1.4	0.99	5%	i	5
Cc1cc(=O)oc2cc(OC(C)C)ccc12	6	2.1*	1.1	5%	/	3
CCN1CCN(Cc2ccc(NC(=O)Nc3ccc(SC)cc3)cc2)CC1	10	1.1	1	2%	i	7
CCCn1cnc2c(c1=O)c1nc3ccccc3nc1n2Cc1ccccc1OC	4	1.1	1	3%	i	13
COc1ccc(-c2nc(C(N)=O)c3[nH]c(=O)n(-c4cccc(Cl)c4)c3n2)cc1OC	1	1.1	1	1%	i	11
CC(C)OCCCn1c(=NC(=O)c2ccncc2)c(C#N)cc2c(=O)n3ccccc3nc21	3	3.6*	1.1	8%	/	12
Cn1c(C(=O)NCc2ccccn2)cc2c(=O)n3ccccc3nc21	3	4.9*	1.1	6%	/	9
C=CCn1c(-c2ccc(N)cc2)nc2ccccc21	2	2.1*	1	1%	/	0
CCSc1nc(-c2ccc(OC)cc2)ccc1C#N	2	2*	1	1%	i	0
CSC1=C(C#N)C(CC(C)C)C(C(C)=O)=C(C)N1 (stereo unspecified)	11	1.1	1	5%	i	5
O=C(NCc1cccs1)c1cnn2cccnc12	4	2.1*	1.1	6%	i	0

High-throughput results deposited in PubChem BioAssay by SRMLSC.
